Bioassay records as filed in PubChem.
Sampled rows, rich in hits. Any-hit rate of the full collection: about 2%.
PKA-R1A activ – PKA-R1A complex activation; P00514+P68181; 0.083% of 340,000 active; PKA-R1A dissociation, Cy5-IP20 fluorescence polarization; scaled: DMSO 0%, 113 µM cGMP 100%; activation, % at 11.4 µM;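 active = percent activation above the mean of all tested compounds plus 3 SD, cut at about 19% in these data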;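 also: higher means more PKAc released from R1A so a rise in polarization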
MsrA act – bovine methionine sulfoxide reductase A activation; activation, % at 10.6 µM; 0.3% of 360,000 active; purified bovine MsrA, absorbance read-out; in the data active = activation above about 7.5%;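 also: 0% = vehicle and 100% = reference activator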
SUMO Mot1 rescue – SUMOylation pathway inhibition by Mot1-301 growth rescue. S. cerevisiae Mot1-301 growth rescue, ATP luminescence, 38.5C; percent above DMSO median, 100 means doubled. growth rescue, % at 18.8 µM. 1% of 320,000 active. AID 2716;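 active = every valid replicate shows activation above 250% relative to neutral control wells; inactive = the rest, any valid replicate at or below 250%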;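 also: OY570 slx delta 5 strain wells were the positive control but not used for scaling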
MsrA inhibitor – inhibits bovine methionine sulfoxide reductase A | purified bovine MsrA, absorbance read-out | 0.75% of 360,000 active | inhibition, % at 15.5 µM; in the data active = inhibition above about 4.5%;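 also: 0% = vehicle wells with enzyme and 100% = reference inhibitor wells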
PKA-R2B activ – activates the human PKA-R2B holoenzyme complex; 0.079% of 340,000 active; PKA-R2B holoenzyme dissociation, Cy5-IP20 fluorescence polarization; R2B truncated from residue 108, S112A mutant; 0% DMSO only, 100% 113 µM cGMP; activation, % at 11.4 µM; P22694+P31323;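 active = activation above a cutoff set at the mean over all compounds plus 3 SD, cut at about 18% in these data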;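 also: higher means more holoenzyme dissociation and a rise in polarization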
Target sequence (P31323 whole entry, looked up, other chains not shown, the tested form may be a part): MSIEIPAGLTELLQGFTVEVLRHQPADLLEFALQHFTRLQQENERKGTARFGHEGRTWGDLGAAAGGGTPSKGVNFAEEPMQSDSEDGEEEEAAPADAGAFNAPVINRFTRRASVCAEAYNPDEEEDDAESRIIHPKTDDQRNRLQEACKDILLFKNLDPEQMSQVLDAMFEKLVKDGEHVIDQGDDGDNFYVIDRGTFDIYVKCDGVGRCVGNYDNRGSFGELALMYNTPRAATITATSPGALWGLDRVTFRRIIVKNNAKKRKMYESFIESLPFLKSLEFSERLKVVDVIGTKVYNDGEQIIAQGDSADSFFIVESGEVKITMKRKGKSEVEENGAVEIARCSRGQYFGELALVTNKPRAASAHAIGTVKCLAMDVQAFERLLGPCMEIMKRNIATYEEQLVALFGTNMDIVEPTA
R1A FP artifact – counter-screen for PKA-R1A activators: fluorescence polarization artifacts. shares compounds with PKA-R1A activ. Cy5-IP20 peptide alone, fluorescence polarization artifact counterscreen. activation, % at 11.4 µM. 7% of 280 active;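 active = mean activation over triplicate runs exceeds the adjusted cutoff derived for the parent primary screen, cut at about 19% in these data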;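 also: no PKA protein present so any polarization rise reflects compound interference; 0% = tracer peptide mix alone and 100% = mix with added PKA catalytic subunit; higher means stronger polarization artifact and likely false positive in parent screen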
PKA-R1A confirm – confirmation of PKA-R1A complex activators. shares compounds with PKA-R1A activ. Cy5-IP20 fluorescence polarization, PKA-R1A holoenzyme dissociation. activation, % at 11.4 µM. 9% of 280 active;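 active = mean activation over replicate wells exceeds the adjusted hit threshold taken from the earlier primary screen, cut at about 20% in these data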;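 also: 0% = holoenzyme mix with DMSO only and 100% = cGMP-activated control wells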
MsrA activ conf – bovine methionine sulfoxide reductase A activation confirmed; AID 602270; activation, % at 10.6 µM; shares compounds with MsrA act; 12% of 1,000 active; purified bovine MsrA, absorbance read-out; in the data active = activation above about 4%;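 also: enzyme coupled to thioredoxin and thioredoxin reductase with NADPH; 0% = vehicle wells and 100% = reference activator wells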
Active calls of the source: *.

Results for COc1cc(OC)cc(C(=O)NCC2CCN(C(=O)C(=O)c3cc4ccccc4o3)CC2)c1 ?
MsrA inhibitor: 1

Results for CNC(=O)COc1ncnc2scc(-c3ccc(F)cc3)c12 ?
PKA-R1A activ: 19*; MsrA act: -4; SUMO Mot1 rescue: 7; MsrA inhibitor: 0; PKA-R2B activ: 1; R1A FP artifact: 3; PKA-R1A confirm: 5

How did O=C(O)c1nn(CC(=O)N2CCC(Cc3ccccc3)CC2)c(=O)c2ccccc12 do in these assays?
PKA-R1A activ: 21*; MsrA act: -2; SUMO Mot1 rescue: -6; MsrA inhibitor: 3; PKA-R2B activ: -5; R1A FP artifact: 1; PKA-R1A confirm: 3

How did N#CCCN1CCC(N)=NC1=NC#N do in these assays?
MsrA inhibitor: 1

What do the screens show for `O=C(CSc1ccc(-c2ccncc2)nn1)N1CCCCC1`?
PKA-R1A activ: 19*; MsrA act: 5; SUMO Mot1 rescue: -10; MsrA inhibitor: 1; PKA-R2B activ: -6; R1A FP artifact: 0; PKA-R1A confirm: 8

Results for O=C(NCCc1ccccc1Cl)[C@@H]1CCCN1C(=O)[C@@H](NS(=O)(=O)c1ccc(F)cc1F)c1ccccc1 ?
MsrA inhibitor: 0

Results for Cc1nc(-c2ccccc2)sc1C1(C)CC(c2ccc(OC(F)(F)F)cc2)=NO1 (stereo not given) ?
PKA-R1A activ: 19*; MsrA act: -1; SUMO Mot1 rescue: 281; MsrA inhibitor: 1; PKA-R2B activ: 4; R1A FP artifact: 0; PKA-R1A confirm: -2

Results for COc1ccccc1Oc1coc2cc(OCC(N)=O)ccc2c1=O ?
PKA-R1A activ: 19*; MsrA act: -1; SUMO Mot1 rescue: -4; MsrA inhibitor: 1; PKA-R2B activ: -4; R1A FP artifact: 1; PKA-R1A confirm: 4

How did CCOC(=O)CN1C(=O)[C@]2(OCCC=C[C@H]2C)c2cc(OC)ccc21 do in these assays?
MsrA inhibitor: 2

How did COC(=O)C1=CN(c2ccc(N3CCOCC3)cc2)C(N)=C(C#N)C1c1ccc(-c2ccccc2)cc1 (stereo not given) do in these assays?
MsrA inhibitor: -1

What do the screens show for `CN(C)CCNC(=O)c1c(CSc2ccc(Cl)cc2)noc1C(=O)NCc1ccccc1`?
PKA-R1A activ: 20*; MsrA act: -1; SUMO Mot1 rescue: 0; MsrA inhibitor: -1; PKA-R2B activ: 2; R1A FP artifact: 3; PKA-R1A confirm: 5

What do the screens show for `CCc1ccc(NC(=O)CSc2nnc(-c3ccccn3)n2C)cc1`?
PKA-R1A activ: 19*; MsrA act: -1; SUMO Mot1 rescue: 0; MsrA inhibitor: -1; PKA-R2B activ: 2; R1A FP artifact: 6; PKA-R1A confirm: 4

Results for CN1CCN(C(=O)CN(Cc2ccc(Cl)cc2)S(C)(=O)=O)CC1 ?
PKA-R1A activ: -5; MsrA act: -3; SUMO Mot1 rescue: 16; MsrA inhibitor: 0; PKA-R2B activ: -9

What do the screens show for `CCc1cc(C(=O)OC)c(NC(=O)CC2NCCNC2=O)s1` (stereo not given)?
PKA-R1A activ: 25*; MsrA act: -4; SUMO Mot1 rescue: 26; MsrA inhibitor: 0; PKA-R2B activ: 7; R1A FP artifact: 5; PKA-R1A confirm: 3

What do the screens show for `COc1cc2ccccc2cc1C(=O)OCC(=O)N1CCOCC1`?
PKA-R1A activ: 8; MsrA act: 0; SUMO Mot1 rescue: -18; MsrA inhibitor: 0; PKA-R2B activ: 13

What do the screens show for `CCOC(=O)C1CCN(CC(C)(C)NS(=O)(=O)c2ccccc2)CC1`?
PKA-R1A activ: 21*; MsrA act: -2; SUMO Mot1 rescue: 57; MsrA inhibitor: -1; PKA-R2B activ: 7; R1A FP artifact: 0; PKA-R1A confirm: -4

What do the screens show for `COc1ccccc1Nc1n[nH]c(=S)s1`?
PKA-R1A activ: -2; MsrA act: 8.9*; SUMO Mot1 rescue: -12; MsrA inhibitor: 2; PKA-R2B activ: -1; MsrA activ conf: 1

How did CCOC(=O)N1CCN(S(=O)(=O)c2ccc(OCC)c(C)c2)CC1 do in these assays?
PKA-R1A activ: 4; MsrA act: -9; SUMO Mot1 rescue: 8; MsrA inhibitor: 0; PKA-R2B activ: -16

How did CCCCn1c(N)c(N(CCOC)C(=O)c2ccc(N3CCCC3=O)cc2)c(=O)[nH]c1=O do in these assays?
PKA-R1A activ: -7; MsrA act: -1; SUMO Mot1 rescue: -4; MsrA inhibitor: 0; PKA-R2B activ: -1

Results for CCCCCCCn1c(C)nnc1-c1cnn(C)c1N ?
PKA-R1A activ: 20*; MsrA act: -2; SUMO Mot1 rescue: -7; MsrA inhibitor: -1; PKA-R2B activ: -2; R1A FP artifact: 0; PKA-R1A confirm: -1

How did O=S1(=O)CCN(C2CCCCCCC2)CC1 do in these assays?
PKA-R1A activ: -5; MsrA act: 1; MsrA inhibitor: -1; PKA-R2B activ: -6

What do the screens show for `COC(=O)C1=C(C)N(Cc2ccccc2C(F)(F)F)C(=NCc2cc(OC)c(OC)c(OC)c2)NC1c1cccc(Cl)c1` (stereo not given)?
MsrA inhibitor: -1

Results for CC(C)(C)S(=O)(=O)N1C[C@H]2CC(=O)C(CCO)=C2[C@@H]1CCO ?
MsrA inhibitor: -1

How did CCOC(=O)C1CSCCS(=O)(=O)N1Cc1cc(F)ccc1Br (stereo not given) do in these assays?
MsrA inhibitor: 1

What do the screens show for `COc1cc(N/C(=C\C(=O)c2ccccc2)c2ccccc2)ccc1Cl`?
MsrA inhibitor: 1

How did O=c1c2ccccc2sn1-c1ccccc1 do in these assays?
PKA-R1A activ: -5; MsrA act: 12*; SUMO Mot1 rescue: -19; MsrA inhibitor: 1; PKA-R2B activ: 3; MsrA activ conf: 13*

Results for Cc1cc(C)c2c(CC(=O)NNC(=O)c3ccccc3)coc2c1 ?
PKA-R1A activ: 27*; MsrA act: 4; SUMO Mot1 rescue: -9; MsrA inhibitor: 0; PKA-R2B activ: 2; R1A FP artifact: 6; PKA-R1A confirm: 3

How did C=CCNc1nc(N)c([N+](=O)[O-])c(NCc2ccccc2)n1 do in these assays?
PKA-R1A activ: 0; MsrA act: -4; SUMO Mot1 rescue: -6; PKA-R2B activ: -5
